From PubChem BioAssay AID1508645 (National Center for Advancing Translational Sciences (NCATS), 2021)
Inconclusive results are not listed. Calls of active or inactive are those of the source. Calls follow the shape of the dose curve; as a rule, active = well fitted cell-killing curve with a large enough effect; inconclusive = small, poorly fitted or top-dose-only effect, or effect the other way; inactive = no such curve, though single readings can be large or run the other way.

Experiment: Cell viability assay in S16 Pmp22-HiBiT cells
Details: S16 Schwann Pmp22-HiBiT viability, CellTiter-Glo, 24 h; series mostly up to 27.9 µM; activity change, negative = cytotoxicity: at the top concentration
Source text: Assay Provider: Jim Inglese Ph.D. National Center for Advancing Translational Science, National Institutes of Health, Rockville, MD CMT is a heterogeneous group of neurological disorders that affect approximately 1 in 2,500 people. In particular, the most common form of CMT, CMT1A is genetically linked to the duplication of the PMP22 gene which leads to Schwann cell overexpression, thus manifesting itself as a typical case of dose-sensitive diseases. To identify small molecule compounds that can mediate the expression of PMP22 we developed a phenotypic assay screening strategy by utilizing genome editing techniques to construct Schwann cell lines containing novel reporter technology to monitor the transcriptional or translational regulation of PMP22. For high sensitivity we use a bioluminescent reporter system embedded in the 3' UTR of the PMP22 gene (S16(c9) Pmp22-F2sN) to identify compounds that inhibit gene expression. […] We can further discriminate the effect of all transcriptionally active molecules on PMP22 translation or stability with an assay that incorporates a short NLuc peptide (HiBiT) at the C-terminus of expressed PMP22 (S16(f8) PMP22-HiBiT) allowing alpha complementation and luminescence detection of membrane-associated PMP22 protein. These assays were screened against the NCATS Sytravon Library Collection. Miniaturization of these assays to 1536-well plate format for quantitative high throughput screening (qHTS) yielded rich data sets immediately from the qHTS assay (S16(c9) Pmp22-F2sN), when compared with data from a cell viability assay (Cell TiterGlo) to identify compounds that decreased the output signals through cellular toxicity to streamline the selection process of actives for subsequent characterization using the HiBiT assay (S16(f8) PMP22-HiBiT).
Cell viability assay in S16 Pmp22-HiBiT cells PROTOCOL TABLE (format as described by Inglese J, Shamu CE and Guy RK. 2007) SEQUENCE No. (e.g., 1, 2, 3, etc.); PARAMETER (e.g., Cells, Incubation, Reagent, etc.); VALUE and DESCRIPTION. 1. Cells. Add 500-1,000 cells in 4 uL in growth media (DMEM High Glucose, No Phenol Red media + 10% heat-inactivated FBS + 1% Pen/Strep supplemented media) per well into Greiner 1536-well white/solid bottom high base, TC-treated plates. 2. Compounds. Library compounds and controls added at 23nL per well, transferred by Pin Tool. 3. Incubation. Incubate plates at 37C, 5% CO2, 95% RH for 24 h. 4. Reagent. Add 3uL CellTiter-Glo per well of Greiner 1536-well plates. 5. Incubation. Incubate plates at room temperature for 15 min., protect from light. 6. Detector. Luminescence measured using CCD-based camera (Viewlux). NOTES (numbers refer to Sequence numbers above; values are from representative experiments) 6. Luminescence Read: Clear filter; Exposure = 1 sec, Gain = High, Speed = Slow, Binning = 2X REFERENCES: 1. Inglese J, Shamu CE and Guy RK, Reporting data from high throughput screening of small molecule libraries, Nature Chemical Biology, 2007, 3(8): 438-441. doi.org/10.1038/nchembio0807-438 2. Yasgar A, Shinn P, Jadhav A, Auld DS, Michael S, Zheng W, Austin CP, Inglese J and Simeonov A, Compound Management for Quantitative High-Throughput Screening. J. Assoc. Lab. Auto., 2008, 13: 79-89. doi: 10.1016/j.jala.2007.12.004

Structure (SMILES) | activity change, negative = cytotoxicity | Potency
CCC(Sc1nc2ccccc2c2nc(-c3ccccc3)nn12)C(=O)Nc1cccc(OC)c1 (stereo not given) | 8.89% (inactive) | –
COc1ccc(Cl)cc1NC(=O)CCCS(=O)(=O)c1nc(-c2ccc(OC)c(OC)c2)cc(C(F)(F)F)n1 | – | 6.45 µM (active)
CCC(=O)C1=C(c2cccc([N+](=O)[O-])c2)N(C(=O)CC)n2c(nnc2-c2ccccc2)S1 | 2.29% (inactive) | –
CCOC(=O)c1ccc(N2C(=O)c3[nH]nc(-c4ccc(C)cc4)c3C2c2ccc(O)c(OCC)c2)cc1 (stereo not given) | 14.4% (inactive) | –
COc1ccccc1Nc1nn2c(=O)c3ccc(C(=O)Nc4ccc(F)cc4)cc3nc2s1 | – | 4.57 µM (active)
Cc1cc(C)c(NC(=O)Cn2c(=O)n(Cc3ccco3)c(=O)c3ccc(C(=O)NC4CCCC4)cc32)c(C)c1 | 6.19% (inactive) | –
CCc1ccccc1Nc1nn2c(=O)c3ccc(C(=O)Nc4cc(C)cc(C)c4)cc3nc2s1 | – | 6.45 µM (active)
Cc1cc(NC(=O)C2CCCN(S(=O)(=O)c3cccc4nonc34)C2)ccc1Br (stereo not given) | -26.4% (inactive) | –
O=C(CSc1nc2c([nH]c3ccccc32)c(=O)n1-c1cccc(Cl)c1)c1ccccc1 | -12.8% (inactive) | –
COc1cccc(-n2c(SCC(=O)c3ccc(Cl)cc3)nc3c([nH]c4ccccc43)c2=O)c1 | 23.1% (inactive) | –
O=S(=O)(NCC(c1ccco1)S(=O)(=O)c1cccs1)c1ccc(Cl)cc1 (stereo not given) | -0.0414% (inactive) | –
COc1ccc(OC)c(NC(=O)CSc2c3c(nc4ccccc24)CCCC3)c1 | – | 16.2 µM (active)
Cc1ccc(CNC(=O)c2nc(S(=O)(=O)Cc3ccc(C)cc3)ncc2Cl)cc1 | -3.09% (inactive) | –
COCCCNC(=O)c1ccc(-n2c(-c3ccccc3)cc3c2CCC(C)C3)cc1 (stereo not given) | -10.2% (inactive) | –
Cc1ccc(S(=O)(=O)c2nnn3c2nc(NC2CCCCCC2)c2sccc23)cc1C | 19.9% (inactive) | –
Cc1ccc(OCC(=O)Nc2ccc3nc(SCC(=O)N4CCc5ccccc54)sc3c2)cc1 | -9.23% (inactive) | –
COc1ccc(NC(=O)c2nc(S(=O)(=O)Cc3ccc(C)cc3)ncc2Cl)cc1 | – | 8.13 µM (active)
Cc1cccc(Nc2c3c(nc4nncn24)CCC3)c1C | -1.52% (inactive) | –
CCc1ccc(C(=O)c2cn(CC(=O)Nc3cc(OC)cc(OC)c3)c3ccc(CC)cc3c2=O)cc1 | -7.43% (inactive) | –
COCCCNC(=O)c1ccc2c(c1)N=C(C)c1c(C)ccc(C)c1S2 | 13.1% (inactive) | –

Structure (SMILES) | activity change, negative = cytotoxicity | Potency
COc1ccc(NC(=O)c2oc3ccccc3c2NC(=O)Cc2ccc(F)cc2)c(OC)c1 | 14% (inactive) | –
Cc1ccc(C)c(NC(=O)Cn2c(=O)n(Cc3ccc4c(c3)OCO4)c(=O)c3ccc(C(=O)NC4CCCCC4)cc32)c1 | 5.15% (inactive) | –
Cc1ccc(NC(=O)CSc2nc3ccc(NC(=O)COc4ccc(C)cc4)cc3s2)cc1 | 15.4% (inactive) | –
COc1ccc(N(CC(=O)Nc2cc(Cl)ccc2C)S(=O)(=O)c2c(C)noc2C)cc1 | 50.5% (inactive) | –
CCOC(=O)c1c(NC(=O)c2nc(S(C)(=O)=O)ncc2Cl)sc(C(C)=O)c1C | – | 6.45 µM (active)
Cc1ccc(CNC(=O)c2ccc(Nc3nc4ccccc4n4nnnc34)cc2)cc1 | -11.3% (inactive) | –
COc1ccc(Br)cc1CC1C(=O)Nc2ccccc21 (stereo not given) | -24.8% (inactive) | –
Cc1cccc(CS(=O)(=O)c2ncc(Cl)c(C(=O)Nc3nc4ccc(F)cc4s3)n2)c1 | – | 6.45 µM (active)
COc1ccc(-c2noc(CSc3nnc(-c4ccncc4)n3-c3ccc(C)cc3)n2)cc1 | -9.94% (inactive) | –
O=C(NCCCN1CCN(c2ccc(F)cc2)CC1)c1cc2c(Cl)nc3ccccc3c2s1 | -13.9% (inactive) | –
CCc1ccc(OCC(=O)Nc2cc3oc4ccccc4c3cc2OC)cc1 | 5.96% (inactive) | –
CCOCCCNC(=O)c1ccc(-n2c(-c3ccccc3)cc3c2CCC(C)C3)cc1 (stereo not given) | -11.8% (inactive) | –
COc1ccccc1CNC(=O)CSc1nnc(C)c2c(C)n(-c3ccccc3)nc12 | -8.04% (inactive) | –
O=C(Cn1c(-c2cccs2)cc2cc(F)ccc21)NCCCN1CCN(c2ccc(F)cc2)CC1 | 1.66% (inactive) | –
CCC(=O)N1CCc2cc(S(=O)(=O)CCC(=O)Nc3ccc(Cl)c(C(F)(F)F)c3)ccc21 | 20.4% (inactive) | –
Cc1c(Cl)cccc1NC(=O)c1oc2ccc(S(=O)(=O)N3CCC4(CC3)OCCO4)cc2c1C | 20.1% (inactive) | –
CCC(=O)C1=C(c2cccc([N+](=O)[O-])c2)N(C(=O)CC)n2c(nnc2C2CCCCC2)S1 | 21.1% (inactive) | –
CCOC(=O)c1cc2c(=O)n3ccccc3nc2n(Cc2ccco2)c1=NC(=O)c1cc(C)cc(C)c1 | -2.04% (inactive) | –
COC(=O)c1c(-c2ccc(Cl)cc2)noc1N1CCN(c2ccccc2OC)CC1 | 4.08% (inactive) | –
COc1ccccc1Nc1c2c(nc3ccc(NC(=O)/C=C/c4cccc(OC)c4OC)cc13)CCCC2 | – | 16.2 µM (active)
